Shown are actives, neighbours in structure and some others; about 2.8% of the full set was active somewhere.
HIF-2a block – HIF-2a inhibition | actives 0.72% (n = 360,000) | inhibition, % at 18.8 µM | 786-0 RCC cells HIF-2a reporter, luciferase luminescence, overnight;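 active = inhibition of the luminescence signal of 40% or more relative to plate controls, in a single-dose primary screen at 18.75 µM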
TRPM1 prom inh – MITF TRPM1 promoter inhibition in SK-MEL-5 cells; SK-MEL-5 TRPM1 promoter luciferase, 24 h; inhibition, % at 12.5 µM; actives 0.83% (n = 330,000); AID 488899;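 active = mean inhibition across replicates of 60% or more, whatever share of single replicates reaches that level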
LMP1 NFkB inh – inhibitors of Epstein-Barr LMP1-induced NF-kappaB reporter. LMP1-induced NF-kappaB luciferase reporter cells, luminescence. inhibition, % at 12.5 µM. actives 0.69% (n = 350,000). AID 504558; in the data active = inhibition above about 41%;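 also: 0% = neutral control wells and 100% = reference inhibitor control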
Peg3 promoter – Peg3 promoter activity inhibition | HeLa PEG-Prom luciferase reporter, luminescence, overnight | inhibition, % at 20 µM | actives 1.7% (n = 360,000) | AID 588405;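 active = inhibition of at least 50% at 20 µM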
PAX8 reporter – PAX8 transcriptional activity inhibition; AID 652154; inhibition, % at 12.6 µM; RMG-I TPO-luciferase reporter, SteadyGlo, 24 h; actives 1.2% (n = 360,000);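 active = mean replicate inhibition at least 60% with every replicate also reaching 60%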;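 also: luciferase light reporting Pax8 driven TPO promoter activity; plate controls were median of neutral control wells for no effect and mitoxantrone controls for full effect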
Shn3 3UTR inh – Schnurri-3 reporter inhibition in Clone20 osteoblasts | Clone20 osteoblast Shn3 3'UTR firefly luciferase, 24 h | inhibition, % at 12.5 µM | actives 0.52% (n = 360,000);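 active = mean inhibition of at least 75% with every replicate also reaching 75%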;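 also: 0% = median of neutral control wells and 100% = pilot-screen positive control compound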
Numbers without * were called inactive; nt = no result shown.

SMILES | HIF-2a block | TRPM1 prom inh | LMP1 NFkB inh | Peg3 promoter | PAX8 reporter | Shn3 3UTR inh
CCCC(=O)Nc1nc2c(s1)COc1ccccc1-2 | -74.7 | -6.3 | -15.4 | -47.0 | -12.3 | -23.9
C=CCOc1ccc(C(=O)/C=C2/C(=O)Nc3ccccc32)cc1 | 5.4 | 1.2 | 0.8 | 24.7 | 36.8 | -13.7
COc1cc(/C=C(\C#N)c2ccccn2)cc(OC)c1O | -10.7 | 0.3 | -9.6 | -1.6 | 21.6 | 4.8
CCN1CCN(C2=C(NS(=O)(=O)c3ccc(Br)cc3)C(=O)c3ccccc3C2=O)CC1 | -32.9 | 89.7* | 6.8 | -8.0 | -3.4 | -27.9
O=C1CN(S(=O)(=O)Cc2ccccc2)C[C@@H]2[C@@H](c3ccc(C#CCC4CCCC4)cc3)[C@@H](CO)N12 | nt | nt | nt | nt | 98.6* | nt
O=C(/C=C/c1ccc(Cl)cc1Cl)N1CCN(c2ccccc2[N+](=O)[O-])CC1 | 7.4 | 2.4 | 2.8 | 24.6 | 118.6* | -4.2
CCOc1cccc(C(=O)Nc2cccc(-c3nnc(-c4ccc(C)cc4)o3)c2)c1 | 0.7 | 82.5* | -54.0 | 12.4 | nt | -10.7
CCCC#Cc1ccc([C@@H]2[C@@H](CO)N(C(=O)C3CCCCC3)[C@H]2C#N)cc1 | nt | nt | nt | nt | 23.3 | nt
CCOC(=O)c1nc(NCc2ccccc2F)c2ccccc2n1 | 20.4 | -1.6 | 77.4* | 16.6 | -12.4 | 20.4
COc1cc(NC(=O)COc2cc(O)c3c(c2)OC(C)(C)CC3=O)cc(OC)c1OC | -74.0 | 72.2* | 19.9 | 15.9 | nt | 85.9*
CN(C[C@H](Cc1ccccc1)N(C[C@H](c1ccccc1)N(CCc1ccccc1)N=O)N=O)N=O | 5.9 | 0.8 | 0.7 | 7.8 | 18.4 | 87.0*
COC(=O)c1c(NC(=O)COC(=O)c2ccc(Cl)cc2[N+](=O)[O-])sc2c1CCCCC2 | 4.8 | 0.4 | -2.4 | 70.9* | 9.5 | -4.0
CC(C)N=C(N)N=C(N)Nc1ccc(Cl)cc1 | -2.5 | 1.5 | -0.4 | 17.3 | -11.3 | 90.8*
CC(=O)Nc1nnc(CCS(=O)(=O)c2ccc(Cl)cc2)s1 | 6.5 | 3.4 | 8.4 | 8.6 | -9.3 | -2.0
CCCCCCCCCC[n+]1cccc2c3ccccc3ccc21 | 6.7 | 101.1* | 30.4 | 75.0* | 80.9* | 84.1
Cc1ccc(CNC(=O)c2ccc(N3CCC4(CC3)CC(c3cccc(Br)c3)=NO4)c(NC(=O)c3ccc(Cl)c([N+](=O)[O-])c3)c2)cc1 | -1.5 | 18.8 | 8.4 | 12.7 | 9.6 | 0.8
C[C@@H]1CCCCO[C@@H](CN(C)C(=O)CCC(F)(F)F)[C@@H](C)CN([C@@H](C)CO)C(=O)c2cc(NC(=O)Cc3ccccc3)ccc2O1 | nt | nt | nt | nt | 1.4 | nt
Cc1[nH]c(=O)c(C#N)cc1-c1csc(-c2ccccc2)n1 | 18.3 | 30.8 | 12.1 | 59.8* | 5.3 | 8.3
CNC[C@H]1Oc2ccc(NS(=O)(=O)c3ccccc3)cc2CC(=O)N([C@H](C)CO)C[C@H]1C | nt | nt | nt | nt | 8.7 | nt
COCCCNC(=O)CN1C(=O)COc2ccc(S(=O)(=O)N3CCOCC3)cc21 | 4.8 | 2.9 | 57.1* | -0.9 | 0.2 | -0.3
CCOC(=O)CN(C(=O)CSc1nnc2c(n1)[nH]c1ccccc12)c1ccccc1 | 8.3 | 22.8 | -9.8 | 24.9 | nt | 17.0
CCOc1ccc(C(=O)NCc2ccccc2)cc1Br | -17.4 | 13.6 | -3.6 | 6.8 | 79.0* | 15.4
O=C(Nc1ccccc1)C1Cc2c(-c3cccc(F)c3)ccnc2O1 (centres undefined) | 3.9 | nt | nt | 18.0 | 2.6 | -6.0
O=C(/C=C/c1c(Cl)nc2ccccn12)Nc1ccc(F)cc1 | -57.0 | -7.4 | -7.1 | -33.9 | 111.1* | -2.0
Cc1cccc(-c2ccc3ncnc(NCc4cccnc4)c3c2)c1 | 5.6 | 11.5 | -9.4 | 4.7 | 3.9 | 22.9
SMILES | HIF-2a block | TRPM1 prom inh | LMP1 NFkB inh | Peg3 promoter | PAX8 reporter | Shn3 3UTR inh
CN(C)c1cc[n+](CC(=O)c2ccc(-c3ccccc3)cc2)cc1 | 7.0 | 70.2* | -14.6 | 30.6 | 97.5* | 72.9
CCN1/C(=C\C(=S)Nc2ccccc2)Sc2ccccc21 | -196.4 | -11.9 | -15.4 | -303.4 | -71.4 | 38.3
COCCn1c(SCCN2CCOCC2)nc2c1c(=O)[nH]c(=O)n2C | 13.2 | -0.5 | 76.5* | 13.9 | -16.7 | -29.5
O=C(NCC[C@H]1CC[C@H](NS(=O)(=O)Cc2ccccc2)[C@@H](CO)O1)C1CCC1 | nt | nt | nt | nt | -4.4 | nt
O=C(C[C@H]1C[C@H](C(=O)N2CCCCC2)[C@@]2(CCc3ccccc3)c3[nH]c4ccc(Cl)cc4c3CCN2C1=O)NCc1ccco1 | 21.8 | 22.6 | 9.6 | 11.7 | 72.8* | 52.1
O=C(C[C@@H]1C=C[C@H](NC(=O)c2ccccc2)[C@@H](CO)O1)Nc1ccc(-c2ccccc2)cc1 | nt | nt | nt | nt | 47.3 | nt
C[C@@H]1CCCCO[C@@H](CN(C)C(=O)Cc2ccccc2)[C@@H](C)CN([C@H](C)CO)C(=O)c2cc(NC(=O)c3ccncc3)ccc2O1 | nt | nt | nt | nt | -7.7 | nt
O=C(Nc1ccc([N+](=O)[O-])cc1)Nc1ccc(N2CCOCC2)c2nonc12 | -32.4 | -5.5 | 19.9 | 62.2* | -14.8 | 22.7
CO[C@@H]1CN(C)C(=O)c2ccc(NC(=O)C3CCC3)cc2OC[C@@H](C)N(C)C[C@H]1C | nt | nt | nt | nt | -11.9 | nt
COc1ccc(NC(=O)/C(Cl)=C(/Cl)S(=O)Cc2ccc(Cl)cc2)cn1 (centres undefined) | 97.3* | 93.7* | 77.8* | 104.0* | 88.1* | 96.3*
COc1ccc(C(=O)/C=C/C(=O)N(Cc2ccc(F)cc2)C(C(=O)NC2CCCCC2)c2ccncc2)c(O)c1 (centres undefined) | 27.0 | 4.1 | -10.4 | 13.7 | nt | 23.9
COc1cccc2c1C(=O)c1c(O)c3c(c(O)c1C2=O)C[C@@](O)(C(=O)CO)C[C@@H]3O[C@H]1C[C@H](N)[C@H](O)[C@H](C)O1 | 19.1 | 86.9* | 83.7* | 94.6* | 103.7* | 92.0*
COc1cc(CSc2nnnn2-c2ccc(C)cc2)cc(OC)c1OC | 1.1 | 23.5 | 26.7 | 25.9 | nt | 90.4*
CCN(C(=O)c1cc(OC)c(OC)c(OC)c1)C1CCCCC1 | 7.1 | nt | 48.2* | 6.0 | 0.3 | 16.6
Cc1c(Cl)cccc1NC(=O)CC(Cc1ccccc1)C(=O)O (centres undefined) | 17.3 | -7.1 | 44.4* | 7.7 | 11.5 | 4.1
C[C@H](CO)N1C[C@H](C)[C@@H](CN(C)Cc2ccc(C(F)(F)F)cc2)OCCCC[C@H](C)Oc2ccc(NS(=O)(=O)c3ccc(F)cc3)cc2C1=O | nt | nt | nt | nt | 94.2* | nt
COc1cc(NCCCCCCN)c2ncccc2c1OC | 6.3 | 7.6 | 56.4* | -5.5 | 18.9 | 6.8
C[C@@H]1CCCCO[C@@H](CN(C)Cc2ccc(Cl)c(Cl)c2)[C@@H](C)CN([C@@H](C)CO)C(=O)c2cc(NS(=O)(=O)c3ccccc3)ccc2O1 | nt | nt | nt | nt | 68.2* | nt
COc1ccc(CN2[C@@H](CO)[C@@H]3c4ccccc4NC[C@@H]32)cc1 | nt | nt | nt | nt | 19.7 | nt
CN1CCN(C(=O)C[C@H]2CC[C@H]3[C@@H](COC[C@H](O)CN3Cc3ccc(Oc4ccccc4)cc3)O2)CC1 | nt | nt | nt | nt | 9.4 | nt
